The results in this text go back to ChEMBL document CHEMBL3988442, “University of Dundee, Small-Polar-MMV Screening Library” (2021).

For some of these results: Potency and affinity values are given separately.

Set-up in all cases: scale not given: direction of the effect not stated beside the values
Experiment [1] has as its target Protein translocase subunit SecA (Escherichia coli (strain K12)) (UniProt P10408). The experiment in a line: Assay to Identify E. coli SecA ATPase Inhibitors. It is filed as functional. To be noted: 30 µM.
Experiment [2] deals with T1, Ubiquitin-activating enzyme e1, putative (Leishmania donovani (strain BPK282A1)) (UniProt E9BSI1).
T1 sequence (whole entry): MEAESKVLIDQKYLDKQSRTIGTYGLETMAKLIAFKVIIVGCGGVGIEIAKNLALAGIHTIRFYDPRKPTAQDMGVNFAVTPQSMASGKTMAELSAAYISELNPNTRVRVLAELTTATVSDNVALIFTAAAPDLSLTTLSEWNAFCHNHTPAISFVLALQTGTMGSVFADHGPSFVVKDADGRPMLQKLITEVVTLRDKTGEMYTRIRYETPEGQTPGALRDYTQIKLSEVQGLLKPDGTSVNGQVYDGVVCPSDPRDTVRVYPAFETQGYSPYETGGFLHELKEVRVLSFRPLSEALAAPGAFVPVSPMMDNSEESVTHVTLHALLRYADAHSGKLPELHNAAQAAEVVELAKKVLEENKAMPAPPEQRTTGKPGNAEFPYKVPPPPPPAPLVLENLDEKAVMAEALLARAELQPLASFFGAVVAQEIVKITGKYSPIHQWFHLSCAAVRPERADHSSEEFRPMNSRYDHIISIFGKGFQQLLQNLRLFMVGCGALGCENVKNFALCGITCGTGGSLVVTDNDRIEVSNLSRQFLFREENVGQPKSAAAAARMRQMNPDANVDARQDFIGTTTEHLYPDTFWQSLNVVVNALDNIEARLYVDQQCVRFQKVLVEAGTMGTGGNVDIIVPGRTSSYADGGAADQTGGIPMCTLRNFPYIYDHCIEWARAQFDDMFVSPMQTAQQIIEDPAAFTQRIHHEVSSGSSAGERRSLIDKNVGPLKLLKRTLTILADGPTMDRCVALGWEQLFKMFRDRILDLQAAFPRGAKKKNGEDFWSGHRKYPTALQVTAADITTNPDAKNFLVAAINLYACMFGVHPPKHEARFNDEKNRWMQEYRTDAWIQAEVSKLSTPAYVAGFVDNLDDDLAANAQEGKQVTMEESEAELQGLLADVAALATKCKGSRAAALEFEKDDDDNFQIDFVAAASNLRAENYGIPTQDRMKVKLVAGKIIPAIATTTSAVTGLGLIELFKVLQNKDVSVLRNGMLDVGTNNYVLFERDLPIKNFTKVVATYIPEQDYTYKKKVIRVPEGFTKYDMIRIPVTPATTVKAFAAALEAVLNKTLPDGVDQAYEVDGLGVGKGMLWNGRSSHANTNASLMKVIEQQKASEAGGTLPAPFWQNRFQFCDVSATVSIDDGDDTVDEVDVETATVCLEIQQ
The experiment in a line: Leishmania donovani Ubiquitin Activating Enzyme (LdE1). It is filed as functional. To be noted: 30 µM.

The target of experiment [3] is Sialic acid-binding Ig-like lectin 9 (Homo sapiens) (UniProt Q9Y336). Briefly: Hs-Siglec9 ALPHAscreen SOP 20170721. To be noted: 10 µM. A general note: In Alpha technology, singlet oxygen from a donor bead excites a nearby acceptor bead.
Sequence of Sialic acid-binding Ig-like lectin 9 (Homo sapiens) (Q9Y336 whole entry): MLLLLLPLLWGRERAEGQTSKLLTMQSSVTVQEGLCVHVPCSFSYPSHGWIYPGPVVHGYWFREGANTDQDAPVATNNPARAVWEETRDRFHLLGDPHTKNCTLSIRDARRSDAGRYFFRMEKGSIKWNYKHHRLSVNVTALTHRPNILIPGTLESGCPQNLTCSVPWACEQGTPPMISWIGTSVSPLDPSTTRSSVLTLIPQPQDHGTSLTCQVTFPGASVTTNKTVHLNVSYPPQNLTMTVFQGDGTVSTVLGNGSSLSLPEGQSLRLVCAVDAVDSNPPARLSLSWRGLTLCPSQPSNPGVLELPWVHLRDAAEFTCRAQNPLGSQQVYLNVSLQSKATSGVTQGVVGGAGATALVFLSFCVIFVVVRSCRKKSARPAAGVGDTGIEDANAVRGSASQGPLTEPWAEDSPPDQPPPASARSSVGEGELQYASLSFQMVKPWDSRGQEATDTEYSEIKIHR
Another experiment deals with Trypanosoma cruzi. The experiment in a line: Trypanosoma cruzi phosphomannomutase and mannose-1-phosphate guanylyltransferase assay. It is filed as functional. To be noted: 10 µM.
Experiment [4] concerns the target T2, Arginase-2, mitochondrial (Homo sapiens) (UniProt P78540).
T2 sequence (whole entry): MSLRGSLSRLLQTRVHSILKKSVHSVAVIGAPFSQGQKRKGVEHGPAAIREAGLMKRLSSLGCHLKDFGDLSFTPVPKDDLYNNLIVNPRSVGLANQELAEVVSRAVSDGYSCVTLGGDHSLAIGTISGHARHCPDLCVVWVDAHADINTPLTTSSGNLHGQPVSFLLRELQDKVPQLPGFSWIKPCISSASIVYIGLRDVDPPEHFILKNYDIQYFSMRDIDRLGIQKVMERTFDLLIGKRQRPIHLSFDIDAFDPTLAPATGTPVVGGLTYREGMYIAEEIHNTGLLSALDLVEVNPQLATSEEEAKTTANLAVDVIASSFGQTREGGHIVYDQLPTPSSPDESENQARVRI
Briefly: in vitro enzyme assay to detect the production of urea directly proportional to the activity of Arginase II. Further: in the data most compounds retested in dose-response had high values. It counts as functional. The note with it: 33.3 µM.

Experiment [5] has as its target T3, Proteasome subunit beta (Trypanosoma cruzi) (UniProt O96673).
T3 sequence (whole entry): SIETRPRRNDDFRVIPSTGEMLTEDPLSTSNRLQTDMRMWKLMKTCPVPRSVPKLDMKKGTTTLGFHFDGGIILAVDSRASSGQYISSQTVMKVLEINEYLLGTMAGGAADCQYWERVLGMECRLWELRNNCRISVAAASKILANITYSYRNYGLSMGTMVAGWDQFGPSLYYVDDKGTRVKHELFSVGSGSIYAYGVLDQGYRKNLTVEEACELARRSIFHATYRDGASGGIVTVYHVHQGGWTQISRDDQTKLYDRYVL
Briefly: Trypanosoma cruzi proteasome chymotrypsin-like activity (TcProtChymo) assay. Further: in the data most compounds retested in dose-response had high values. The note with it: 9.37 µM. It counts as functional.

For the next experiment, the species on record is Homo sapiens. The experiment in a line: To identify inhibition of the IFN signalling (Jak-Stat) pathway via expression of an eGFP reporter gene under the control of an IFN-stimulated response element (ISRE) containing MxA promoter. To be noted: 30 µM. It is filed as functional. On the technique in general: In a reporter assay the amount or activity of a reporter protein is the signal.

The target of experiment [6] is T4, Tyrosyl-tRNA synthetase, putative (Trypanosoma cruzi (strain CL Brener)) (UniProt Q4DSP6).
T4 sequence (whole entry): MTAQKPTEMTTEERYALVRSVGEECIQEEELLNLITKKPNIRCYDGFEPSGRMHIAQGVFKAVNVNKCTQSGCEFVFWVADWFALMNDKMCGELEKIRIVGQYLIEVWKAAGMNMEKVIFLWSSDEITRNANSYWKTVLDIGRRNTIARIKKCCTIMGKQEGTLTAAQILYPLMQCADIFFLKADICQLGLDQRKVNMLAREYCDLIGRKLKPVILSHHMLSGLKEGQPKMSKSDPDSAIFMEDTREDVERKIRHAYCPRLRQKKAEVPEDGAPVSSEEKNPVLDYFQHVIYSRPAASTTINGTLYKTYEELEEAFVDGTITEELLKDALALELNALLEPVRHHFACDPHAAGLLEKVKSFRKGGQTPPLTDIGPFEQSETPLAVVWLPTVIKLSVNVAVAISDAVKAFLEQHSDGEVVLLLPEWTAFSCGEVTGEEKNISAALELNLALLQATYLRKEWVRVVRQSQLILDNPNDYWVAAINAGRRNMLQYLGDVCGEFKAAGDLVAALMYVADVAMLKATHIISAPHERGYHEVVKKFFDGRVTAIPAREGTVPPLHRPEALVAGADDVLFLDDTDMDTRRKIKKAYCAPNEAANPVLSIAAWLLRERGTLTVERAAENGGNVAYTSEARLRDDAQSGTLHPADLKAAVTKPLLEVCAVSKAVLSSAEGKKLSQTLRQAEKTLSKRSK
Briefly: Trypanosoma cruzi tyrosyl tRNA synthetase (TcYRS) _High Tyrosine SOP. Further: in the data most compounds retested in dose-response had high values. It is filed as functional. The note with it: 30 µM.

Experiment [7] deals with T4, Tyrosyl-tRNA synthetase, putative (Trypanosoma cruzi (strain CL Brener)). The experiment in a line: Trypanosoma cruzi tyrosyl tRNA synthetase (TcYRS) SOP. To be noted: 30 µM. It is filed as functional.
Experiment [8] has as its target Chromo domain-containing protein 1 (Saccharomyces cerevisiae (strain ATCC 204508 / S288c) (Baker's yeast)) (UniProt P32657). The experiment in a line: ScCHD-1 Enzyme Inhibition Assay. Further: in the data most compounds retested in dose-response had high values. It counts as functional. The note with it: 30 µM.

Sequence of Chromo domain-containing protein 1 (Saccharomyces cerevisiae (strain ATCC 204508 / S288c) (Baker's yeast)) (P32657 whole entry, the tested form may be a part): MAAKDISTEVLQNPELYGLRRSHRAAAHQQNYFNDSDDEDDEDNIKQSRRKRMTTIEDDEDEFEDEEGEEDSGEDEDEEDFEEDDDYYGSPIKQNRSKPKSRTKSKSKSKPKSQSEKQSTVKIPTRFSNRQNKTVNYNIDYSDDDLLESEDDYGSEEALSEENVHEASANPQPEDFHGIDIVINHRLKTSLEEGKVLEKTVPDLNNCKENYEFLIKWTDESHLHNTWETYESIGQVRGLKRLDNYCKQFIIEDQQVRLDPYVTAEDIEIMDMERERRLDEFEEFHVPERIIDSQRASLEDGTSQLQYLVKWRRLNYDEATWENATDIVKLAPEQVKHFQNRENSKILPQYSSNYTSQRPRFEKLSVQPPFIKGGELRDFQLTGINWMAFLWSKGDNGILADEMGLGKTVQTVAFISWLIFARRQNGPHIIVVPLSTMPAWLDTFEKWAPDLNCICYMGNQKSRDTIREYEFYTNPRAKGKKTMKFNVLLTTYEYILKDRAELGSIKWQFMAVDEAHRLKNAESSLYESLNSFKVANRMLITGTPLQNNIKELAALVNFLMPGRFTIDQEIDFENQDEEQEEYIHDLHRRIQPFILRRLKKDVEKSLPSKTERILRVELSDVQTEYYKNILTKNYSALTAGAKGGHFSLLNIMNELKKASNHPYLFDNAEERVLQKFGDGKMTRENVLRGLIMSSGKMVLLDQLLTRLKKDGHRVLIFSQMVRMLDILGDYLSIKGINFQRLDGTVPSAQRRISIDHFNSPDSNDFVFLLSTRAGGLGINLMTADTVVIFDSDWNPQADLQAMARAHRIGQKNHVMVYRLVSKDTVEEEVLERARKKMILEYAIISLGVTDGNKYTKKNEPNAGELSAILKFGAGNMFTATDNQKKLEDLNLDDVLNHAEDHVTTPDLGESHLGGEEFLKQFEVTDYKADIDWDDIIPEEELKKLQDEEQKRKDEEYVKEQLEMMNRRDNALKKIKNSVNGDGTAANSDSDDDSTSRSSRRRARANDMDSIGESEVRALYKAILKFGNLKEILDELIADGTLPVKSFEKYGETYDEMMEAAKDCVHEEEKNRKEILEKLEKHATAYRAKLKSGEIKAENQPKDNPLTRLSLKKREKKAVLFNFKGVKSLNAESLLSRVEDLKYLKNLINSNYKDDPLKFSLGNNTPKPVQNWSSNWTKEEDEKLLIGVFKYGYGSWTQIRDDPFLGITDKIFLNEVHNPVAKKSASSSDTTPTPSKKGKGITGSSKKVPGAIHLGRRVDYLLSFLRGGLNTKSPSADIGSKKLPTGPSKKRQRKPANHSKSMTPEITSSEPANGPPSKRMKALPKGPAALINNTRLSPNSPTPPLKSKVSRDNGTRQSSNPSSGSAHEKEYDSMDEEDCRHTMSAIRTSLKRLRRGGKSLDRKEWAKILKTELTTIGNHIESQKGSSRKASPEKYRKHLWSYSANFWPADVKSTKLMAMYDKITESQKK
Sequence of Protein translocase subunit SecA (Escherichia coli (strain K12)) (P10408 whole entry): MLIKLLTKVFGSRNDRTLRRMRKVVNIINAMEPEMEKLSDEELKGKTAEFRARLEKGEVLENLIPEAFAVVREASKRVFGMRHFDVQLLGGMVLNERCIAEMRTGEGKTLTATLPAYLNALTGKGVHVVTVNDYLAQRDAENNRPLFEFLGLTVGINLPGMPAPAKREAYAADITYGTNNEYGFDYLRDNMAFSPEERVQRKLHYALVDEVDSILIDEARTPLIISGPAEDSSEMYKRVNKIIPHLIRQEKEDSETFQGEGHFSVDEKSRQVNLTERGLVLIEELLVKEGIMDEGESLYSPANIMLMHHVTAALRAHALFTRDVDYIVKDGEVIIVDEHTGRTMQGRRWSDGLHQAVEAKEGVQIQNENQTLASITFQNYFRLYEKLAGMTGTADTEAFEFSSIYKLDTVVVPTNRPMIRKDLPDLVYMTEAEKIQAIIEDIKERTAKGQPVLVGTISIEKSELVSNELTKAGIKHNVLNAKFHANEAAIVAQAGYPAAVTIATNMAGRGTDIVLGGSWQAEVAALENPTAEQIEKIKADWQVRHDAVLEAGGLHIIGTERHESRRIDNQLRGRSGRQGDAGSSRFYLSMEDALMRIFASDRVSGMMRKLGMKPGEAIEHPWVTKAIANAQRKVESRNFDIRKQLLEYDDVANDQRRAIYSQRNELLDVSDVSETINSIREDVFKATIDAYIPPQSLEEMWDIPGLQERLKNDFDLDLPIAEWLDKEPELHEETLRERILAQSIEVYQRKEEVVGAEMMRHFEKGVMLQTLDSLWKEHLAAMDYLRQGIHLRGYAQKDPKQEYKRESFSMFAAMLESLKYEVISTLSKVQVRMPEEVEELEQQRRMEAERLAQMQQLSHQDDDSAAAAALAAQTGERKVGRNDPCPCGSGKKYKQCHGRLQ

On to `COc1ccc2c(c1)OC1(CCN(Cc3ccc(F)cc3)CC1)CC2=O`, for which the Percent Effect in experiment [1] is -2.19%; in experiment [2], 14.3%; in experiment [3] it was -1.29%; in the experiment with Trypanosoma cruzi, 2.63%; in experiment [4] it was 2.74%; in [5] it was 9.36%. Also, the Percent Effect was 24.9% in the experiment listed under Homo sapiens, 2.9% in experiment [6], 2.5% in [7] and -12.1% in [8].
Consider `O=C(c1ccco1)N1C[C@H]2CCCN(Cc3cccs3)[C@H]2C1`, for which the Percent Effect in experiment [1] was -3.68%; in experiment [2], 14.3%; in [3] it was -9.29%; in the experiment on Trypanosoma cruzi it was -4.58%; in [4], -2.02%; in [5], 15.1%. Besides, the Percent Effect in the experiment filed under Homo sapiens is 28.2%; in experiment [6], 3.68%; in experiment [7], 7.69%; in experiment [8], -4.26%.
For the molecule `COc1ccc(C2CC(=O)Nc3c2nc2n3CCCC2)cc1O` (stereo not given), the Percent Effect in experiment [1] was -3.09%; in experiment [2], 2.7%; in experiment [3] it was 6.46%; with Trypanosoma cruzi, -2.04%; in experiment [4], 7.34%; in experiment [5], 22.6%. Further, the Percent Effect in the experiment listed under Homo sapiens is 23.4%; in experiment [6], 1.6%; in [7], 14.6%; in experiment [8], -3.18%.
As to `O=C(NCc1nn(-c2ccccc2)c2c1CCC2)NC1CC1`, the Percent Effect is -4.01% in [1]; 2.56% in experiment [2]; 9.31% in [3]; 0.469% with Trypanosoma cruzi; 2.05% in experiment [4]; 2.65% in [5]. For the same molecule, the Percent Effect is -3.46% in the experiment filed under Homo sapiens, 1.44% in [6], 8.43% in experiment [7] and -1.68% in experiment [8].
On to `CCN1C(=O)CCCC12CCCN(C(=O)c1cnccn1)C2` (stereo not given), for which the Percent Effect in [1] was -2.55%; in experiment [2], 3.9%; in experiment [3] it was 1.16%; in the experiment with Trypanosoma cruzi, -0.75%; in experiment [4] it was -2.28%; in [5], 2.49%. For the same molecule, the Percent Effect in the experiment listed under Homo sapiens was 14.1%; in experiment [6], 2.9%; in experiment [7], 7.5%; in [8], -6.78%.
Take `Cn1cc(CN2CCC3(CCCN3S(C)(=O)=O)CC2)cn1`: the Percent Effect in experiment [1] is -3.77%; in experiment [2] it was -1.3%; in [3], -1.55%; in the experiment with Trypanosoma cruzi, -5.36%; in experiment [4], -0.81%; in [5] it was 1.15%. Besides, the Percent Effect in the experiment filed under Homo sapiens was 1.96%; in experiment [6] it was -2.63%; in experiment [7] it was -25.6%; in experiment [8], -1.37%.
As to `CN1[C@H](CN2CCCC2)C[C@@H]2CN(C(=O)c3cccn3C)CC[C@@H]21`, the Percent Effect is -1.76% in experiment [1]; -1.3% in [2]; 1.42% in experiment [3]; 0.563% in the experiment on Trypanosoma cruzi; -0.457% in experiment [4]; 0.944% in experiment [5]. For the same molecule, the Percent Effect is -0.498% in the experiment listed under Homo sapiens, 10.6% in [6], 12.5% in experiment [7] and -6.06% in [8].
For `Cc1ccc(-c2nc(CN3CCn4c(nnc4C4CC4)C3)cs2)o1`, the Percent Effect in experiment [1] was 2.56%; in experiment [2], 0%; in experiment [3], -11.3%; in the experiment on Trypanosoma cruzi it was -0.0939%; in experiment [4], -2.87%; in experiment [5], 16.3%. Also, the Percent Effect in the experiment filed under Homo sapiens is 35.1%; in experiment [6] it was 5.26%; in [7], 10.8%; in [8] it was -4.37%.
Consider `O=C(c1cccnc1)N1CCn2nnc(COc3cccnc3)c2C1`, for which the Percent Effect in experiment [1] was -4.23%; in experiment [2], 1.3%; in experiment [3], -1.59%; in the experiment with Trypanosoma cruzi, -6.13%; in experiment [4] it was 4.45%; in [5], 14%. For the same molecule, the Percent Effect in the experiment filed under Homo sapiens was -1.63%; in experiment [6] it was 7.89%; in experiment [7] it was 7.69%; in [8], 2.46%.
With `O=C(Cn1cc(-c2ccccc2)ncc1=O)Nc1nnc[nH]1`, the Percent Effect was -1.82% in experiment [1]; 8.11% in [2]; 4.37% in experiment [3]; 2.42% with Trypanosoma cruzi; 8.74% in experiment [4]; 20.4% in experiment [5]. The Percent Effect in the experiment listed under Homo sapiens is -1.74%; in experiment [6], 6.92%; in experiment [7], 19.5%; in experiment [8], 83.7%.
Take `CC(C)(C)c1cn2nc(N3CCCC3Cn3cncn3)sc2n1` (stereo not given): the Percent Effect in [1] was 0.788%; in [2] it was 17.9%; in experiment [3], -6.25%; in the experiment on Trypanosoma cruzi, 2.72%; in experiment [4], 6.15%; in [5], 17.1%. The Percent Effect in the experiment listed under Homo sapiens was 12.8%; in experiment [6], 3.35%; in experiment [7], 20.5%; in experiment [8], -6.04%.
Regarding `Cn1cc(-c2nc(CN3CCc4c(ncn4C4CC4)C3)cs2)cn1`, the Percent Effect in experiment [1] is 0.667%; in experiment [2], -2.6%; in experiment [3], 12.4%; in the experiment with Trypanosoma cruzi it was 3.54%; in experiment [4] it was -0.615%; in experiment [5] it was 3.33%. Moreover, the Percent Effect is 8.83% in the experiment listed under Homo sapiens, 0.98% in [6], 4.71% in [7] and -7.98% in experiment [8].
On to `Cc1nc(C)n(CC2CN(CCCOc3ccccc3C)CCO2)n1` (stereo not given), for which the Percent Effect in experiment [1] was -2.1%; in [2], -2.67%; in experiment [3], -2.65%; in the experiment on Trypanosoma cruzi it was 1.61%; in [4], 2.66%; in experiment [5] it was 0.763%. The Percent Effect in the experiment filed under Homo sapiens was 7.57%; in [6], -0.526%; in experiment [7] it was -7.69%; in experiment [8], -5.97%.
